Source: PubChem BioAssay (NCATS)
Records with an inconclusive call do not appear. A number with no mark means an inactive call. Activity calls are given as the source filed them. Calls come from the whole dose curve; as a rule, active = well fitted cell-killing curve with a large enough effect; inconclusive = small, poorly fitted or top-dose-only effect, or effect the other way; inactive = no such curve, though single readings can be large or run the other way.
Potency is the fitted concentration of half-maximal effect.

Assay: qHTS of pediatric cancer cell lines to identify multiple opportunities for drug repurposing: Confirmatory screen for MG 63 (6-TG R) cells (AID 1347119); note: nearly all actives have a fitted effect of over 55% in size
Settings: MG-63 (6-TG resistant) osteosarcoma viability; series mostly up to 45.9 µM; activity change, negative = cytotoxicity: at the top concentration
Excerpt: Drug repurposing or repositioning has been offered as a strategy for drug development in oncology programs. This approach has special potential for childhood cancers and other rare or orphan diseases, where the expected return on new drug development has been a disincentive to pharmaceuticals.
In this project we exploit the poly-pharmacology of drugs to discover new indications via phenotypic screening of a panel of 19 well-characterized cell lines derived from solid tumors seen in children and adolescents. The goal is to identify approved drugs with previously unrecognized anticancer properties that has the potential to reveal new mechanisms and biological processes involved in carcinogenesis or drug resistance. We employed a titration-based paradigm (quantitative high-throughput screening or qHTS), where all compounds were tested at multiple concentrations for their effect on cell viability. Concentration-response curves (CRCs) were derived directly from the primary screen, and both potency and efficacy values were used to identify compounds with robust bioactivity profiles. We screened the NIH Chemical Genomics Center (NCGC) Pharmaceutical Collection (NPC) and Mechanism Interrogation Plate (MIPE) small molecule collections of approved and investigational compounds against these cell lines; and measured metabolically active cells after 48 hours of compound treatment as a proxy for cell viability.
Assay Submitter: Nathalia J. Martinez, National Center for Advancing Translational Sciences, National Institutes of Health, Rockville, MD, USA; email: natalia.martinez@nih.gov
[1] Shen, M et al. Quantitative high-throughput phenotypic screening of pediatric cancer cell lines identifies multiple opportunities for drug repurposing. Oncotarget 2017 Dec 19;9(4):4758-4772. PMID 29435139.
The cells were obtained from University of North Carolina (UNC), Pediatric Preclinical Testing Program (PPT), and Coriell Institute (CI).
qHTS cell viability assay:
Cells were assayed in growth media at a density of 500-1,000 cells/well. Five microliters of cells were dispensed into 1,536-well, white, solid-bottom, TC-treated plates (Greiner Bio One) using a multidrop dispenser and incubated at 37 degrees C, 5% CO2, under a humidified atmosphere for 5 hours. Twenty-three nanoliters of compounds and controls (neutral control DMSO or positive control bortezomib at final concentration of 2.3 µM) were subsequently transferred by Kalypsys pintool. For primary screens, the MIPE collection was tested at 11-point dilutions (final concentrations range from 0.78 nM to 46 µM) and the NPC collection at 8-point dilutions (final concentrations range from 0.59 nM to 46 µM). Compounds tested in follow-up screens were assayed at 11-point dilutions. Cells were incubated for 48 hours, followed by addition of 3 µL of CellTiter-Glo (Promega). After a 15 min incubation at room temperature, samples were analyzed for luminescence intensity using a ViewLux High-throughput CCD imager equipped with clear filters.
For `OC(CN1CCC(Cc2ccc(F)cc2)CC1)c1ccc(Cl)cc1` (stereo not drawn), the “activity change, negative = cytotoxicity” value was -7.65%.
For `Nc1nc2c(ncn2COCCO)c(=O)[nH]1`, the “activity change, negative = cytotoxicity” value was -27%.
With `NC(=O)c1ccc(I)c([N+](=O)[O-])c1` the “activity change, negative = cytotoxicity” value was -20.4% [at 95.5 µM].
For `NCCCC(N)(C(=O)O)C(F)F` (stereo not drawn), the “activity change, negative = cytotoxicity” value was -1.61%.
In the case of `CCOc1cc(N2CCC(O)CC2)ccc1Nc1ncc2c(n1)N(C)c1ccccc1C(=O)N2C`, the Potency is reported as 4.14 µM (active).
For `CCOc1ccn(-c2ccc(F)cc2)c(=O)c1C(=O)Nc1ccc(Oc2ccnc(N)c2Cl)c(F)c1`, the Potency was 10.4 µM (active).
For `CN(C)c1ccc(C2Nc3ccc4ccccc4c3C3=C2C(=O)CC(C)(C)C3)cc1Br` (stereo not drawn), the Potency was 7.59 µM (active).
With `CCC(C)n1ncn(-c2ccc(N3CCN(c4ccc(OC[C@H]5CO[C@](Cn6cncn6)(c6ccc(Cl)cc6Cl)O5)cc4)CC3)cc2)c1=O` (stereo partly drawn) the “activity change, negative = cytotoxicity” value was -7.95%.
With `Cc1c(CN2CCN(C(=O)C(C)C)CC2)sc2c(N3CCOCC3)nc(-c3cnc(N)nc3)nc12` the Potency was 0.369 µM (active).
In the case of `C#Cc1cccc(Nc2ncnc3cc(OCCOC)c(OCCOC)cc23)c1`, the Potency is reported as 16.5 µM (active).
For `O=C(c1cc(Cc2n[nH]c(=O)c3ccccc23)ccc1F)N1CCN(C(=O)C2CC2)CC1`, the “activity change, negative = cytotoxicity” value was -7.25%.
In the case of `COc1ccc(-c2ccc3c(N4CCOC[C@H]4C)nc(N4CCOC[C@H]4C)nc3n2)cc1CO`, the Potency is reported as 0.0928 µM (active).
With `Nc1nc2ccc(OC(F)(F)F)cc2s1` the Potency was 18.5 µM (active).
In the case of `COc1cc(Nc2ncc3c(n2)-c2ccc(Cl)cc2C(c2c(F)cccc2OC)=NC3)ccc1C(=O)O`, the Potency is reported as 0.233 µM (active).
For `CCC(C)(C)C(=O)O[C@H]1C[C@@H](C)C=C2C=C[C@H](C)[C@H](CC[C@@H]3C[C@@H](O)CC(=O)O3)[C@H]21`, the Potency was 2.93 µM (active).
For `Oc1cccc(-c2nc(N3CCOCC3)c3oc4ncccc4c3n2)c1`, the Potency was 0.135 µM (active).
For `COCC(=O)NCC=Cc1ccc2ncnc(Nc3ccc(Oc4ccc(C)nc4)c(C)c3)c2c1`, the Potency was 38 µM (active).
In the case of `NC(N)=NC(=O)c1nc(Cl)c(N)nc1N`, the “activity change, negative = cytotoxicity” value is reported as 17.8%.
With `O=NN(CCCl)C(=O)NCCCl` the Potency was 20.8 µM (active).
With `C[C@]1(c2nc3c(C(N)=O)cccc3[nH]2)CCCN1` the “activity change, negative = cytotoxicity” value was -11.1%.
With `CS(=O)(=O)c1ccc(C(=O)Nc2ccc(Cl)c(-c3ccccn3)c2)c(Cl)c1` the “activity change, negative = cytotoxicity” value was -14.7%.
In the case of `CN1CCN(CCCN2c3ccccc3Sc3ccc(C(F)(F)F)cc32)CC1`, the Potency is reported as 23.3 µM (active).
For `COc1ccc(-c2oc3cc(OC)ccc3c2C(=O)c2ccc(C#N)cc2)cc1`, the “activity change, negative = cytotoxicity” value was -18.2%.
